The values below come from PubChem BioAssay.

Several values for one entry are separate records, joined by “and”; a condition that tells them apart may be missing. Identical values can stand only once. Activity calls are given as the source filed them. Unless noted, how the calls were made is not given here.

The nature of test [1]: viability loss with induced miR-34 in A549 – imaging, A549 dox-inducible miR-34, nuclei and caspase counts, primary screen (AID 1347080;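 active means compounds whose cell count with miR-34 switched on is under 0.7 times the count with it off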). The following applies: A549 miR-34 inducible, Hoechst nuclei count, 48 h.
A short description of test [2]: compounds altering viability of human ES cells (AID 493140).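 Further: cells exposed to compounds for four days before counting.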 As to conditions: human embryonic stem cell survival screen; stronger effect = higher value.
Test [3] is described as follows: chitosan synthesis blockers in C. neoformans – flow cytometry, Cibacron Brilliant Red staining (AID 1347148).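 Further: compound exposure lasted three days at 37 degrees C.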 As to conditions: Cryptococcus neoformans chitosan, stronger effect = lower value; at 10 µM unless noted. In general terms: In flow cytometry, cells or beads pass a laser one at a time.
Test [4] can be described thus: compounds altering circadian rhythm period length – cell-based, LOPAC library, luminescence reporter (AID 2774).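 Further: values are relative to mean of DMSO wells on each plate.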 As to conditions: circadian reporter cells, at 7 µM, actives lie on both sides.
Test [5] deals with Hepatitis C virus NS3 helicase. Nature of the test: blockers of NS3h binding to ssDNA – biochemical, fluorescence polarization, LOPAC1280 library, primary screen (AID 687035; in the data active means inhibition above about 37%). As to conditions: Purified HCV NS3 helicase, Cy5-dT15 ssDNA binding fluorescence polarization; stronger effect = higher value; concentration not given here.
Test [6] is described as follows: compounds altering Cy5-DNA-NS3h complex signal – biochemical, LOPAC1280, artefact control for HCV NS3 helicase inhibitor project (AID 687037). The following applies: Cy5-DNA-NS3h complex fluorescence interference counterscreen. In general terms: Counterscreens check selectivity or assay interference.
The nature of test [7]: blockers of cellular phospholipid synthesis – cell-based, LOPAC library, screen 4, primary screen (AID 1347384). As to conditions: animal cells, phospholipid biosynthesis inhibition screen; at 10 µM.
Test [8] in a line: galactose survival enhancers in mitochondrial complex I cybrids – cell-based, galactose medium, ATP luminescence, primary screen (AID 1645843;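 active means z-score of at least 1.8 in each of two replicates, scored against plate mean and spread of sample wells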;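 further: positive z means more ATP and so rescue of galactose-driven cybrid death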). The following applies: complex I mutant cybrid cells, 72 h, stronger effect = higher value.
The nature of test [9]: MELAS cybrid and Rieske KO viability enhancers – cell-based, MELAS cybrids, Rieske KO mouse fibroblasts, CellTiter-Glo, primary screen (AID 1508586;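 active means mean z-score across replicates of 1.96 or higher in either the MELAS or the Rieske mutant cell line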;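 further: z relative to plate mean and SD of compound and empty wells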). As to conditions: low glucose. On the technique in general: Cellular ATP, detected with luciferase, serves as a proxy for viable cell number.
Test [10] is described as follows: P. berghei load reduction in hepatocytes – cell-based, HepG2, luciferase luminescence, HepG2 viability, primary screen (AID 624349; in the data active means parasite load remaining mostly below about 12%, no sharp cut-off; inactive means mostly above about 10%;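 further: 100% = mean of DMSO negative control wells on the same plate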). As to conditions: P. berghei liver stage in HepG2, luciferase luminescence, concentration not given here; parasite load remaining: stronger effect = lower value; viability: measured here: HepG2 viability without parasites.
Setting [11] is: stronger effect = lower value, cell number ratio, induced over uninduced.
[12] abbreviates: measured here: relative caspase fold change +Dox/-Dox.
[13] abbreviates: measured here: total cells with miR-34 induction, stronger effect = lower value.
The mark [14] stands for this setting: measured here: total cells without miR-34 induction.
Where [15] appears, read: MELAS cybrid survival, CellTiter-Glo 48 h, stronger effect = higher value.
Where [16] appears, read: Rieske KO mouse fibroblast survival, CellTiter-Glo 72 h.

As to `CCCCCC(=O)/C=C/[C@@H]1[C@H](C/C=C\CCCC(=O)O)[C@H](O)C[C@H]1O`, the fold change in test [1] (setting [11]) is 0.99 (inactive); in [1] (setting [12]), 3.22. For the same compound, the cell count in test [1] (setting [13]) was determined as 5630; in test [1] (setting [14]), 5690.

For the compound `CC/C=C\C/C=C\C/C=C\C/C=C\C/C=C\CCCC(=O)O`, in [2], the survival was 106 (inactive). The fold change in [1] (setting [11]) is 0.976 (inactive) and 0.979 (inactive); in test [1] (setting [12]), 0.982 and 0.878. The cell count was 5680 and 5960 in [1] (setting [13]); 5820 and 6080 in test [1] (setting [14]). The fold fluorescence in [3] is 4.6 (inactive).

By inhibition is commonly meant the change of the read-out against control, counted positive when it falls. In the case of `CCN(CC)CCCCCCCCOC(=O)c1cc(OC)c(OC)c(OC)c1`, the period change in [4] is -0.085 h (inactive). In addition, the inhibition in test [5] is -4% (inactive). Further, in test [6], the fluorescence ratio (interference) is 0.9 (inactive). Also, the fold change in test [1] (setting [11]) is 1.02 (inactive) and 0.949 (inactive); in test [1] (setting [12]), 0.695 and 1.09. For the same compound, the cell count in test [1] (setting [13]) was 8240 and 4880; in test [1] (setting [14]), 8090 and 5140. For the same compound, in [3], the fold fluorescence was 8.07 [at 126.4 µM] (inactive). In addition, the result in [7] was inactive. Besides, the z-score in [8] was -0.285 (inactive).

`CS(=O)(=O)Nc1ccc([N+](=O)[O-])cc1OC1CCCCC1`: the fold change in test [1] (setting [11]) is 0.816 (inactive) and 0.974 (inactive); in test [1] (setting [12]), 1.1 and 1.38. Besides, the cell count in test [1] (setting [13]) was 4510 and 5650; in test [1] (setting [14]) it was 5530 and 5800. For the same compound, in [3], the fold fluorescence is 5.81 [at 159.1 µM] (inactive).

`CCCCC/C=C\C/C=C\C/C=C\CCCCC(=O)OC`: the figures for the fold change in test [1] (setting [11]) and in [1] (setting [12]) were 1.06 (inactive) and 0.952, respectively. Besides, the cell count in test [1] (setting [13]) was 6900; in test [1] (setting [14]), 6530.

For `CCCCCC[C@@H]([C@@H](C)O)n1cnc2c(N)ncnc21`, the period change in test [4] is 0.15 h (inactive). In test [5], the inhibition was -4% (inactive). The fluorescence ratio (interference) in [6] was 1 (inactive). The fold change was 0.934 (inactive) and 0.834 (inactive) in [1] (setting [11]); 0.993 and 0.703 in [1] (setting [12]). In addition, the cell count in [1] (setting [13]) was 8420 and 3190; in test [1] (setting [14]), 9020 and 3820. Also, the fold fluorescence in [3] is 5.1 [at 180.3 µM] (inactive). For the same compound, the outcome in test [7] was inactive. Moreover, the z-score in [8] is -0.69 (inactive).

Turning to `CCCCC/C=C\C/C=C\CCCCCCCC(=O)OC[C@H](O)CO`, the fold change is 0.698 (active) in [1] (setting [11]) and 0.477 in test [1] (setting [12]). In addition, the figures for the cell count in test [1] (setting [13]) and in [1] (setting [14]) were 4490 and 6430, respectively.

In the case of `O=c1oc(Cl)c(Cl)c2ccccc12`, the period change in test [4] was -0.015 h (inactive). Moreover, in test [5], the inhibition was -3% (inactive). In addition, in [6], the fluorescence ratio (interference) was 1 (inactive). Besides, the fold change in test [1] (setting [11]) is 1.11 (inactive) and 1.06 (inactive); in test [1] (setting [12]), 1.14 and 0.927. For the same compound, the cell count was 6300 and 1380 in [1] (setting [13]); 5680 and 1300 in [1] (setting [14]). For the same compound, the fold fluorescence in test [3] was 6.4 [at 232.5 µM] (inactive). Besides, the result in test [7] was inactive. The z-score in test [8] is -1.02 (inactive).

With `CCCCCCCCCCCCCCCC(=O)N[C@H]1CCOC1=O`, the fold change in [1] (setting [11]) was 0.999 (inactive); in [1] (setting [12]), 1.15. In addition, the cell count in test [1] (setting [13]) and in test [1] (setting [14]) was 5590 in each case.

As to `O=c1[nH]c2cc(C(F)(F)F)ccc2n1-c1cc(C(F)(F)F)ccc1O`, the period change in [4] was -0.3 h (inactive). For the same compound, in test [5], the inhibition is -6% (inactive). The fluorescence ratio (interference) in test [6] is 0.9 (inactive). For the same compound, the fold change in [1] (setting [11]) is 0.996 (inactive) and 0.985 (inactive); in test [1] (setting [12]), 0.925 and 0.952. Further, the cell count in test [1] (setting [13]) was 9130 and 5130; in [1] (setting [14]), 9180 and 5210. Further, the fold fluorescence in test [3] was 3.32 [at 138 µM] (inactive). For the same compound, the compound was classed as inactive in test [7]. Besides, the z-score in test [8] was 0.585 (inactive).

As for `Nc1ccc2c3c(cccc13)C(=O)NC2=O`, the period change in [4] was 0.025 h (inactive). In addition, the inhibition in test [5] was -1% (inactive). The fluorescence ratio (interference) in [6] was 1 (inactive). The fold change was 0.949 (inactive) and 1.13 (inactive) in test [1] (setting [11]); 1.39 and 0.672 in [1] (setting [12]). Besides, the cell count in test [1] (setting [13]) is 8220 and 6020; in test [1] (setting [14]) it was 8660 and 5330. For the same compound, the fold fluorescence in [3] is 4.37 [at 235.6 µM] (inactive). The compound was called inactive in test [7]. For the same compound, the z-score in test [8] is 0.605 (inactive).

Turning to `CC(=O)OCOC(=O)CN(CC(=O)OCOC(C)=O)c1ccccc1OCCOc1ccccc1N(CC(=O)OCOC(C)=O)CC(=O)OCOC(C)=O`, the fold change is 1.04 (inactive) and 0.871 (inactive) in test [1] (setting [11]); 1.07 and 0.533 in test [1] (setting [12]). Further, the cell count in test [1] (setting [13]) is 2560 and 5870; in test [1] (setting [14]) it was 2460 and 6740. Moreover, in [3], the fold fluorescence is 5.04 [at 65.4 µM] (inactive). The z-score is -0.31 (inactive) in [9] (setting [15]) and 0.894 in test [9] (setting [16]).

Turning to `Nc1nc2c([nH]c(=O)n2[C@H]2C[C@H](O)[C@@H](CO)O2)c(=O)[nH]1`, the figures for the fold change in [1] (setting [11]) and in [1] (setting [12]) were 0.857 (inactive) and 1.18, respectively. Moreover, the cell count in [1] (setting [13]) amounted to 4960; in test [1] (setting [14]), 5800.

On to `O=C1C(Nc2ccccc2)=CC(=O)c2ncccc21`, for which the fold change in [1] (setting [11]) was 0.735 (inactive) and 0.883 (inactive); in test [1] (setting [12]) it was 1.99 and 0.965. For the same compound, the cell count in test [1] (setting [13]) was 1070 and 904; in test [1] (setting [14]) it was 1450 and 1020. Moreover, in test [3], the fold fluorescence was 7.9 [at 199.8 µM] (inactive).

Turning to `CCCCCCCCCCCCC/C=C/[C@@H](O)[C@@H](N)CO`, the survival in test [2] was 98.4 (inactive) and 83.2 (inactive). In addition, the fold change was 0.985 (inactive) and 0.945 (inactive) in [1] (setting [11]); 1.13 and 1.49 in test [1] (setting [12]). Besides, the cell count is 6200 and 6060 in test [1] (setting [13]); 6290 and 6410 in test [1] (setting [14]). Further, the fold fluorescence in test [3] is 8.01 (inactive).

Turning to `CCCCCCCC/C=C\CCCCCCCC(=O)OC[C@H](CO)OC(C)=O`, the survival in [2] was 98.6 (inactive). In addition, the fold change in test [1] (setting [11]) is 0.972 (inactive) and 0.952 (inactive); in test [1] (setting [12]), 0.87 and 0.868. Also, the cell count in test [1] (setting [13]) was 6120 and 5660; in [1] (setting [14]), 6290 and 5950. Further, the fold fluorescence in [3] is 5.82 (inactive).

As usually defined, the viability is the share of living cells, or the viability signal relative to a control. With `COc1cc2ncc(-c3ccccc3)nc2cc1OC`, the survival in test [2] is 66.2 (inactive). For the same compound, the parasite load remaining in [10] is 37% (inactive). Also, the viability in test [10] is 96.9%. Besides, the fold change in test [1] (setting [11]) is 0.803 (inactive) and 0.84 (inactive); in [1] (setting [12]), 1.43 and 0.498. Moreover, the cell count was 3060 and 6730 in test [1] (setting [13]); 3820 and 8010 in test [1] (setting [14]). The fold fluorescence in [3] is 6 [at 187.8 µM] (inactive). Besides, the z-score in [9] (setting [15]) was 0.0666 (inactive); in test [9] (setting [16]), 1.44.

With `CC12C(=O)OC(=O)C1(C)C1CCC2O1` (stereo not given), the period change in [4] is -0.375 h (inactive). Also, the survival in test [2] is 0 (inactive). Further, the inhibition in test [5] was 0% (inactive). Moreover, the fluorescence ratio (interference) in test [6] is 1 (inactive). The fold change in [1] (setting [11]) was 1.31 (inactive) and 0.948 (inactive); in [1] (setting [12]) it was 1.51 and 0.943. Moreover, the cell count in [1] (setting [13]) is 607 and 462; in test [1] (setting [14]), 465 and 488. Moreover, the fold fluorescence in [3] was 5.03 [at 254.8 µM] (inactive). For the same compound, the outcome in test [7] was inactive. Further, the z-score in test [8] is -1.43 (inactive).

With `CCN(CC)c1ccc(C2=C(Cl)C(=O)c3ncccc3C2=O)cc1`, the fold change in test [1] (setting [11]) is 1.01 (inactive); in test [1] (setting [12]), 1.74. Moreover, the cell count worked out at 4440 in test [1] (setting [13]) and 4390 in test [1] (setting [14]).
